# Assay outcomes (PubChem)
# Dicer inh: human Dicer pre-microRNA cleavage inhibition; Q9UPY3; cat-ELCCA pre-miR-21 Dicer processing, chemiluminescence; hits give high values; z-score at 25 µM; 47,000 tested, 6% active; AID 1347074; in the data active = z-score above about 3, passing the limit was not always enough;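 also: higher signal means more uncleaved substrate so more Dicer inhibition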
# Target sequence (Q9UPY3 whole entry, looked up): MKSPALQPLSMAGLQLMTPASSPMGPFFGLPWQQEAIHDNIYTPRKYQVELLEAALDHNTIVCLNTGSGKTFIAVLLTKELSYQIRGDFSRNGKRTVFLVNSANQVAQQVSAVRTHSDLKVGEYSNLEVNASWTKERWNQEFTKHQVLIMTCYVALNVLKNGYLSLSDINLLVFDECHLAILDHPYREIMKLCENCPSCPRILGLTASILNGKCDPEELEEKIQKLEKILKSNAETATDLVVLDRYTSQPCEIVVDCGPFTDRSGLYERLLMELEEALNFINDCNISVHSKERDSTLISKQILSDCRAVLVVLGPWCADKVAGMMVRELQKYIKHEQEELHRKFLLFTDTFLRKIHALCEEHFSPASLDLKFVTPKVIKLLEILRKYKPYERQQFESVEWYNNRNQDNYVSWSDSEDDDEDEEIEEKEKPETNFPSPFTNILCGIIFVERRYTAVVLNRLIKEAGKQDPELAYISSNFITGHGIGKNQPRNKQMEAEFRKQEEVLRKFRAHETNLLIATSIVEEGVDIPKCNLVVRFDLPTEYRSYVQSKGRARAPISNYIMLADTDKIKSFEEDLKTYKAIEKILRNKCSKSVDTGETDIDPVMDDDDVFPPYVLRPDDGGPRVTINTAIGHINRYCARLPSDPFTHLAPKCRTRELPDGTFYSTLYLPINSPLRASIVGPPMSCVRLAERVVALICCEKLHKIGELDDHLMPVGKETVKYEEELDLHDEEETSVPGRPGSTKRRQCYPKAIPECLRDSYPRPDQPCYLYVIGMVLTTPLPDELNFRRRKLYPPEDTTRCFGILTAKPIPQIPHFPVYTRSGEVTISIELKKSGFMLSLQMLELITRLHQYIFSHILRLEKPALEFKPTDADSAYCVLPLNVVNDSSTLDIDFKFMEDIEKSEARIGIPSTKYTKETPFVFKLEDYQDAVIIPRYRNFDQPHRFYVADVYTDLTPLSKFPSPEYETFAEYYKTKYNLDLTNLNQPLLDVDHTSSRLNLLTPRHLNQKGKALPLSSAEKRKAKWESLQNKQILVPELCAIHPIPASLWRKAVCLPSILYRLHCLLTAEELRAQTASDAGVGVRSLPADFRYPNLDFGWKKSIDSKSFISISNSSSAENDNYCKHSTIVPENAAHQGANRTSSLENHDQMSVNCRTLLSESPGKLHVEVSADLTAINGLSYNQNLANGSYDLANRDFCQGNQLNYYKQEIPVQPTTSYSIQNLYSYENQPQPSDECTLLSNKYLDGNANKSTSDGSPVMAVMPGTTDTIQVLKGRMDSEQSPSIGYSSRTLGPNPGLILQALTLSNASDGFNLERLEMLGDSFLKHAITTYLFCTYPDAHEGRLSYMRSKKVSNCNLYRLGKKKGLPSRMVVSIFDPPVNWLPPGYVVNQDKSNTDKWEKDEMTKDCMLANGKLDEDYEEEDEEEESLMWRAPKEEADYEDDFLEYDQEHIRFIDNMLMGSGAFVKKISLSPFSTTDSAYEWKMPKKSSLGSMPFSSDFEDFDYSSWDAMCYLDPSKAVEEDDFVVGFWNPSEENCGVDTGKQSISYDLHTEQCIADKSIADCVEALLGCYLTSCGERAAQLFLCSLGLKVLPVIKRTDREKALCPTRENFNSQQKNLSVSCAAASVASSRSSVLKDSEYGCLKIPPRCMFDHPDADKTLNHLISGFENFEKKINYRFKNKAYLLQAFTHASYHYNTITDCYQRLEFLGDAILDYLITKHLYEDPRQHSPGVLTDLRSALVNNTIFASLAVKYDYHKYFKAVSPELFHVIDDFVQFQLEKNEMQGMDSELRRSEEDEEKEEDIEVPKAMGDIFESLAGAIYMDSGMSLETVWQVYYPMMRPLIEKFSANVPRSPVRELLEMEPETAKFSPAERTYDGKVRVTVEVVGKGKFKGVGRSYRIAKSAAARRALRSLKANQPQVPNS
# Numbers stand for hits; 0 = inactive. The entries come from a sample that favours hits as a whole.
SMILES,Dicer inh
CCSCCOC(=O)C1=C(C)NC2=C(C(=O)CCC2)C1c1ccc(C(=O)OC)cc1 (stereo not drawn),0
O=C(O)C(Cc1ccccc1)NCc1ccccc1O (stereo not drawn),0
O=C(Nc1cccc2nsnc12)c1cccs1,0
Nc1ccc(Sc2ccc(Cl)cc2)nc1,0
O=S(=O)(NCc1cc(F)cc2c1OCOC2)c1cc(S(=O)(=O)c2ccccc2)cs1,0
COc1cccc2c1OC(CC(C)C)N1N=C(c3ccccc3O)CC21 (stereo not drawn),8.32
OCCN1CCN(c2ncnc3sc4c(c23)CCCC4)CC1,4.5
COCCNC(=O)CSc1nc(-c2ccco2)cc(C(F)(F)F)n1,0
Cc1ccc(OC(C)CC(=O)O)c([N+](=O)[O-])c1 (stereo not drawn),3.1
COc1ccc(C(Nc2cccc(C)n2)c2ccc3cccnc3c2O)cc1 (stereo not drawn),9.1
COC(=O)c1ccc(COc2ccc3oc(C)c(C(=O)OC)c3c2)cc1,0
C/C(=N/OC(=O)Nc1ccccc1Cl)C1CC1,0
CSc1ccc(C=C2C(=O)OC(C)(C)OC2=O)s1,0
CC(C)Cc1ccc(C(C)C(=O)O/N=C(\N)c2cccc(Cl)c2)cc1 (stereo not drawn),0
COc1ccc(/C=N/N=C/c2ccc(OC)c(OC)c2)cc1OC,0
C=C(C)Cn1c(C2CC(=O)N(c3ccc(OCC)cc3)C2)nc2ccccc21 (stereo not drawn),0
CC1=CCC2C(=O)N(c3ccc(N4CCOCC4)cc3)C(=O)C2C1 (stereo not drawn),0
Cn1c(=O)c2c(ncn2CC(=O)NCCN2CCOCC2)n(C)c1=O,0
CCSCCOC(=O)C1=C(C)NC2=C(C(=O)CC(c3cccs3)C2)C1c1ccc(C)o1 (stereo not drawn),0
O=C1CC(c2nc3ccccc3n2CCc2ccccc2)CN1c1ccccc1 (stereo not drawn),4.3
CCOc1cc(C)c(Cl)cc1S(=O)(=O)n1cnc(C)c1,0
Clc1ccc(Nc2cc(-c3ccccc3)nc3ncnn23)cc1,0
CC(=O)Nc1nc(C)c(-c2csc(Nc3ccc(O)cc3)n2)s1,0
Cc1cc(=O)oc2cc(OS(=O)(=O)c3cc(C(F)(F)F)cc(C(F)(F)F)c3)c(Cl)cc12,4.2
O=c1c(N2CCCCC2)c(N2CCCCC2)c1=O,7.35
SMILES,Dicer inh
Cc1cccc(NC(c2cccnc2)c2ccc3cccnc3c2O)c1 (stereo not drawn),0
COc1ccc(O)c(C2=NN3C(C2)c2cc(Br)ccc2OC3c2ccncc2)c1 (stereo not drawn),13
CCOC(=O)CNC(=O)c1ccccc1Cl,0
COc1ccc(-c2coc3cc4oc(=O)c5cc(OC)ccc5c4cc23)cc1,3.8
CCc1n(CC)c2ccccc2[n+]1CC(O)COc1ccccc1OC (stereo not drawn),0
CCN(CC)C(=O)n1cnc2cc(C)c(C)cc21,0
CCOC(=O)COc1nc(C)cc(C)c1C#N,0
Cc1ccsc1CNCCNC(=O)c1nonc1N,0
CCS(=O)(=O)Nc1ccc2c(c1)c1c(n2S(=O)(=O)CC)CC(C)(C)CC1=O,0
COc1cc2c(cc1OC)/C(=C/c1cc(OC)c(OC)c(OC)c1)C(=O)N2,0
Cc1ccc(CN2C(=O)c3oc4ccccc4c(=O)c3C2c2cccc(O)c2)cc1 (stereo not drawn),0
c1ccc(-n2cc(-c3noc4ccccc34)cn2)cc1,0
CCOC(=O)N1CCc2c(sc3c2C(=O)NC(c2ccc(OC)cc2)N3)C1 (stereo not drawn),0
O=[N+]([O-])c1cccnc1Sc1nnc(-c2ccccc2)o1,0
C=CCN1C(=O)C(O)(CC(=O)c2ccc(CC)cc2)c2cc(Br)ccc21 (stereo not drawn),0
COc1ccc(C2C3C(=O)NC(=O)C3ON2c2ccccc2)cc1 (stereo not drawn),0
C[C@]12CC[C@@H](O)CC1CCC1C2CC[C@](C)(C(=O)O)C1/C=C1/Nc2ccccc2C1=O (stereo partly drawn),0
c1ccc2[nH]c(CCCc3nc4ccccc4[nH]3)nc2c1,0
COc1ccc(OCCC(=O)NN)cc1,3.33
COc1nc(C)nc(N/C=C2\C(=O)c3ccccc3N(C)S2(=O)=O)n1,0
O=C(O)CCCC(=O)Nc1ccc(Br)cn1,0
COC(=O)c1ccc(CN(C)C)o1,5.8
Cc1ccc(OC(=O)c2ccc(Cl)cc2[N+](=O)[O-])c([N+](=O)[O-])c1,0
O=C(Nc1ccccc1F)NC1CCCc2ccccc21 (stereo not drawn),4.6
Cc1c2c(=O)n(-c3nc4ccccc4s3)[nH]c2cc(=O)n1Cc1ccc(C(=O)O)cc1,27.1
SMILES,Dicer inh
O=[N+]([O-])c1ccc(Oc2c(Cl)cc(S(=O)(=O)N3CCOCC3)cc2Cl)cc1,0
Clc1ccc(CSc2nnc(SCc3ccc(Cl)cc3)s2)cc1,0
C1CCc2c(c(N3CCOCC3)nc3sc4c(N5CCNCC5)nnnc4c23)C1,0
CCOc1ccc(C2C(C(=O)OC)=C(C)NC3=C2C(=O)CC(c2ccc(OC)cc2)C3)cc1 (stereo not drawn),0
Clc1ccc(/C=N/Nc2ncnc3c2cnn3-c2ccccc2)cc1,0
COC(=O)c1cnc(NNS(=O)(=O)c2ccccc2)nc1C(F)(F)F,0
CCc1ccc(-c2nc3cc(NS(=O)(=O)c4ccccc4)ccc3o2)cc1,0
O=C(CCSc1nc(-c2ccc3c(c2)OCO3)cc(C(F)(F)F)n1)N1CCCC1,0
